Measured values from PubChem BioAssay AID1851 (National Center for Advancing Translational Sciences (NCATS), 2009).
“And” between values parts separate entries of the source, which are not always exact repeats. Equal values may be shown once. In all, about 16,000 compounds went through this assay and about 2,600 (16%) were called active. Inconclusive results (about 20%) are left out. Calls come from the whole dose curve; as a rule, active = well fitted curve in the direction sought with a large enough effect; inconclusive = small, poorly fitted or top-dose-only effect, or effect the other way; inactive = no such curve, though single readings can be large or run the other way. The list is a sample of the results. A structure can be active in one record and inactive in another.

These compounds were tested against Cytochrome P450 2D6 (Homo sapiens) (UniProt P10635) (assay: Cytochrome panel assay with activity outcomes). Conditions: recombinant CYP, pro-luciferin dealkylation, luminescence, p450-cyp2d6; series mostly up to 57.1 µM; activity, negative = inhibition: at the top concentration.
% is set by controls: 0 for no effect and ±100 for the full control effect.

Sequence of Cytochrome P450 2D6 (Homo sapiens) (P10635 whole entry, looked up): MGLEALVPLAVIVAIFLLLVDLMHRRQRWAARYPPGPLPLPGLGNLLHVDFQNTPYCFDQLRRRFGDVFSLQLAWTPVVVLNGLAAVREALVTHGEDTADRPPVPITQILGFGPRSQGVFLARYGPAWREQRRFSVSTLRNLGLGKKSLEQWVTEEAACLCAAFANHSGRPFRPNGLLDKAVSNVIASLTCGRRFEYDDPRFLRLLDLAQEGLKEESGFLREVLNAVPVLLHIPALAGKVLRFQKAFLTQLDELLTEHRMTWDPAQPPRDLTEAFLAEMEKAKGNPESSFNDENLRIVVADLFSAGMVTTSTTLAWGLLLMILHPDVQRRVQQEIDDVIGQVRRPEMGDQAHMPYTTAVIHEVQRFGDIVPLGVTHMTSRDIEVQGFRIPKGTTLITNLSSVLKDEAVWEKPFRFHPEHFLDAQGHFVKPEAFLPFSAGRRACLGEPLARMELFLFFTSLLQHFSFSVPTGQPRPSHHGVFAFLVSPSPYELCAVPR

Structure (SMILES)	activity, negative = inhibition	AC50
CCCC/C=C/C(NC(=O)Oc1cccc(C(F)(F)F)c1)c1ccccc1 (stereo unspecified)		1 µM (active)
CCC(C)(C)NC(=O)c1ccc2c(c1)N(CC(=O)OC)C(=O)C(C)(C)O2	-7.52% (inactive)	
Cn1c(=O)c2[nH]c(/N=N\N3CCN(CCO)CC3)nc2n(C)c1=O	3.89% [at 11.4 µM] (inactive)	
N#CCCn1c(=O)c(-c2ccc(Cl)cc2)nc2cnc(Oc3cccc(Cl)c3)nc21	8.48% (inactive)	
COc1ccccc1-c1nccc(NC2CCNCC2)n1	-3.43% (inactive)	
O=C(CCOc1ccccc1)Nc1ccccc1	21.3% (inactive)	
Cc1ccc(CSc2nc3c(c(SCC(=O)O)n2)CCCC3)cc1	22.3% (inactive)	
COC(=O)c1ccc(Oc2cc(C)nc(-n3nc(C)cc3C)n2)cc1	-10.5% (inactive)	
CCOC(=O)C1=C(N)n2c(s/c(=C/c3ccccc3)c2=O)=C(C(=O)OCC)C1c1ccccc1 (stereo unspecified)	5.82% (inactive)	
CCNc1ncc2nc(-c3ccc(OC)cc3)c(=O)n(CCOC)c2n1	0.671% (inactive)	
C[C@]12CC[C@H]3c4ccc(O)cc4CC[C@@H]3[C@H]1CC[C@@H]2OC(=O)CCC1CCCC1	1.36% [at 11.4 µM] (inactive)	
Cc1cc(C)n(CC(=O)N/N=C/c2ccco2)n1	8.84% (inactive)	
CC(=O)c1[nH]c(C)c(C(C)=O)c1C	-1.55% (inactive)	
O=C(O)[C@@H]1[C@@H](C(=O)Nc2ncccn2)[C@@H]2C=C[C@@H]1O2	15.2% [at 11.4 µM] (inactive)	
OCCCNc1ncnc2[nH]ncc12	15.1% [at 11.4 µM] (inactive)	
O=C(c1c(O)c2ccc(Cl)cc2[nH]c1=O)C1CC1		0.1 µM (active)
CCN1C(=O)[C@H]2[C@H]3[C@H](O)[C@H](O)C/C(=N/OC[C@@H](O)COCc4ccco4)[C@H]3CC[C@@H]2C1=O	-6.12% [at 11.4 µM] (inactive)	
O=C(Nc1c(C(=O)N2CCOCC2)cnn1-c1ccccc1)c1ccco1	10.7% (inactive)	
O=C(O)CN(CCN(CC(=O)O)CC(=O)O)CC(=O)O.[Mn]	9.26% [at 11.4 µM] (inactive)	
COc1ccc(CN(CCN(C)C)c2ccccn2)cc1		501 nM (active) and 126 nM (active) and 100 nM (active)
O=C(NCC1CCCO1)c1ccc(CS(=O)(=O)Cc2ccc(F)cc2)o1 (stereo unspecified)	-4.74% (inactive)	
CN(C)c1ccc(-c2cc(NCc3ccccc3)ncn2)cc1	-17.2% (inactive)	
Cc1ccc(-n2c3c(c(=O)[nH]c2=O)C(NS(=O)(=O)c2ccc(C)cc2)(C(F)(F)F)C(=O)N3)cc1 (stereo unspecified)	-0.859% (inactive)	
CN(C)CCCNC(=O)CCc1nc2ccccc2c(=O)[nH]1	-8.88% (inactive)	

Structure (SMILES)	activity, negative = inhibition	AC50
C[C@@H](CN1CCC(Cc2ccccc2)CC1)[C@@H](O)c1ccc(O)cc1	-20.7% (inactive)	
C[C@@H]1CCC[C@H](C)N1NC(=O)c1ccc(Cl)c(S(N)(=O)=O)c1	-4.56% [at 25.6 µM] (inactive)	
CCN(CC)C(=O)CSc1nnc(-c2ccco2)n1N	-28.2% (inactive)	
CCCCCCCCN[C@@H](C)[C@H](O)c1ccc(SC(C)C)cc1		1 µM (active)
O=C(c1ccc(S(=O)(=O)N2CCCCCC2)cc1)N1CCC(CN2C(=O)c3cccc4cccc(c34)C2=O)CC1	-9.01% (inactive)	
Cc1c(/C=N/NC(=O)c2ccc3c(c2)OCO3)cnn1C	-7.96% (inactive)	
CCN1CCC[C@H]1CNC(=O)c1c(OC)ccc(Br)c1OC		inactive and 200 nM (active)
CSc1nncc(-c2ccc(F)c(F)c2)n1	29.6% (inactive)	
CC[N+](C)(CC)CCOC(=O)C1c2ccccc2Oc2ccccc21		3.98 µM (active)
O=S(=O)(O)c1cc(O)c2c(O)c(N=Nc3cccc4ccccc34)c(S(=O)(=O)O)cc2c1	-16% [at 11.4 µM] (inactive)	
CCOc1ccc(Cc2nc(C)c(CC(=O)N3CCOCC3)c(=O)[nH]2)cc1	-12.7% (inactive)	
COc1cccc(NC(=O)CSc2nnc(CN3CCOCC3)n2C)c1	-4.66% (inactive)	
N#CC(C#N)=CNCCN1CCN(C=C(C#N)C#N)CC1	5.03% [at 11.4 µM] (inactive)	
Cc1nn(CC(O)COc2ccc3c(c2)CCC3)c(C)c1Br (stereo unspecified)	-17% (inactive)	
N#C/C(=C\Nc1ccccn1)C(=O)C1CC1	5.79% [at 11.4 µM] (inactive)	
O=C(NNC(=S)NC(=O)c1cccnc1)c1ccccc1	-3.01% (inactive)	
COc1ccc(NC(=O)N2CC3(CCN(C(=O)c4c(C)noc4C)CC3)C2)cc1	-3.71% (inactive)	
Cc1cc(C)n(-c2nc(NCC(C)O)c3c4c(sc3n2)COC(C)(C)C4)n1 (stereo unspecified)	-1.92% (inactive)	
C#CCSc1n[nH]c(-c2ccco2)n1	-1.01% [at 11.4 µM] (inactive)	
O=C1CC(N2CCOCC2)C(=O)N1c1cccc(Cl)c1 (stereo unspecified)	-1.45% (inactive)	
Cc1ccccc1-c1nc(CS(=O)CC(=O)NCCN2CCN(Cc3ccccc3)CC2)c(C)o1 (stereo unspecified)		14.1 µM (active)
O=c1cc(-c2ccccc2)[nH]c2nc(Cl)ccc12	3.36% (inactive)	
O=C(CCN1CCN(CC(=O)Nc2ccccc2Cl)CC1)Nc1ccccc1F		1.26 µM (active)
S=c1nc(-c2ccccc2)oc2c1CCCC2	-16.9% (inactive)	

Structure (SMILES)	activity, negative = inhibition	AC50
CCCN(C/C=C\I)[C@@H]1CCc2cccc(O)c2C1	5.27% (inactive)	
Fc1ccc(Nc2ccnc(-c3ccc4c(c3)OCO4)n2)cc1		10 µM (active)
COC(=O)[C@@H]1CC[C@H](C)[C@@H](c2ccc(C)cc2)N1C(=O)c1ccc(/C=N\O[C@@H](C)CN2CCCCc3nc(C)c(C)cc32)cc1	-20.9% [at 11.4 µM] (inactive)	
CN(C)c1ccc(C(c2ccc(N(C)C)cc2)c2ccc([N+](=O)[O-])cc2)cc1	14% [at 11.4 µM] (inactive)	
CCCCCCCCn1cc(C(C)=O)c(=O)[nH]c1=O	-17.1% (inactive)	
CCC1(O)c2ccccc2-c2ncccc21 (stereo unspecified)	6.35% (inactive)	
CCC(C)NC(=O)C1CC(c2ccc(OC)cc2)=NO1 (stereo unspecified)	-15.5% (inactive)	
CSCC[C@H](NC(=O)CC(C)(C)C)c1nc2ccccc2[nH]1		inactive
Cc1cc(C(=O)CSc2nnc(N)s2)c(C)n1CCc1ccc(F)cc1		7.08 µM (active)
NC(N)=NC(N)=Nc1ccc(S(N)(=O)=O)cc1	4.99% [at 11.4 µM] (inactive)	
COc1ccc(-c2csc3c2[N+]2=CCC=C2C3=O)cc1		3.16 µM (active)
Cc1noc(C)c1-c1nccc(N2CCOCC2)n1	7.41% (inactive)	
CCOC(=O)CSc1n[nH]c(-c2cccnc2)n1	20% (inactive)	
O=C(O)c1ccccc1N[C@H](c1ccccc1)c1ccc2cccnc2c1O	-6.89% [at 11.4 µM] (inactive)	
Clc1ccc(-c2csc(N3CCC(c4ccccc4)C3)n2)cc1 (stereo unspecified)		inactive
O=C(Nc1ccc(Nc2ccc3c(c2)C(=O)c2ccccc2C3=O)c2c1C(=O)c1ccccc1C2=O)c1ccccc1	-5.75% [at 11.4 µM] (inactive)	
Cc1ccc(C(C(=O)NC2CCCCC2)N2CCN(C(=O)c3ccco3)CC2)cc1 (stereo unspecified)	-0.541% (inactive)	
CC(=O)N1CCC2(CCCN(c3ccccc3)C2)CC1	-9.94% (inactive)	
CC(=O)OC[C@@H]1O[C@H](C/C=N\O[C@@H](C)c2cn([C@H]3COC[C@H]3O)nn2)C=C[C@@H]1OC(C)=O	10.3% [at 11.4 µM] (inactive)	
COc1ccc(/C=N/n2cnc3c([nH]c4ccc(Br)cc43)c2=O)cc1CN1CCOCC1	-11.5% (inactive)	
COCCn1c(=O)c(-c2cn(C)c3ccccc23)nc2cnc(N3CCNCC3)nc21	-5.08% (inactive)	
CN(C(=S)Nc1ccccc1F)C1(c2ccccc2Cl)CCCCC1=O (stereo unspecified)	-6.2% (inactive)	
CCn1c(CCCc2nc3c([nH]2)c(=O)n(C)c(=O)n3C)nc2c1c(=O)n(C)c(=O)n2C	8.15% [at 11.4 µM] (inactive)	
O=C(CNC(=O)c1ccccn1)N/N=C/c1ccccc1	7.99% (inactive)	

Structure (SMILES)	activity, negative = inhibition	AC50
CCOC(=O)Cc1csc(NS(=O)(=O)c2ccccc2)n1	-1.58% (inactive)	
OC[C@H](S)CS	19.8% [at 11.4 µM] (inactive)	
COc1cccc(Nc2ncc3nc(-c4ccccc4)c(=O)n(C)c3n2)c1	-5.78% (inactive)	
COc1ccccc1CN1CCCC2(CCN(C(=O)c3ccncc3)CC2)C1		3.16 µM (active)
COc1cccc(C(=O)NCCN2CCOCC2)c1	-17.2% (inactive)	
Cc1cccc(Oc2ncnc3onc(C)c23)c1C	11.2% (inactive)	
CCC[C@@H]1C[C@@]1(CCC)C(NC(=O)c1ccco1)c1ccc(Cl)cc1 (stereo partly specified)		3.98 µM (active)
CC(=O)[C@@]1(O)Cc2c(O)c3c(c(O)c2[C@H](O[C@H]2C[C@H](N)[C@H](O)[C@H](C)O2)C1)C(=O)c1ccccc1C3=O	0.0095% (inactive)	
O=C(Cn1cnc([N+](=O)[O-])n1)N/N=C/c1ccccc1O	24.4% (inactive)	
COc1ccc(NC(=O)N2CC[C@@]3(CCCN(S(C)(=O)=O)C3)C2)cc1	20.3% (inactive)	
N#Cc1cccc(-c2cc(NCc3ccccc3)ncn2)c1	-10.1% (inactive)	
CC1CCCN(C(=O)c2sc3cc([N+](=O)[O-])ccc3c2Cl)C1 (stereo unspecified)		10 µM (active)
O=S(=O)(c1ccc(Cl)cc1)c1cnc(-c2cccnc2)nc1-c1ccccc1	-0.701% (inactive)	
COc1ccc(CC(=O)Nc2cccc(/C(C)=N/NC(=O)c3cccc([N+](=O)[O-])c3)c2)cc1	-14.5% (inactive)	
COCCN1CN=C(Nc2nc3ccccc3o2)NC1	12% (inactive)	
O=C(N[C@@H](c1ccccc1)[C@@H]1C[C@H]1C(=O)O)OCc1ccccc1	9.66% (inactive)	
NS(=O)(=O)c1ccc(N=Nc2ccc(O)c(C(=O)O)c2)cc1	-7.58% [at 11.4 µM] (inactive)	
COc1ccc(C(=O)Nc2cc(OC)cc(OC)c2)cc1		7.08 µM (active)
CCN[C@@H]1C[C@H](C)S(=O)(=O)c2sc(S(N)(=O)=O)cc21	1.58% [at 25.6 µM] (inactive)	
CCC(NC(=O)Nc1cc(OC)c(OC)c(OC)c1)(C(F)(F)F)C(F)(F)F	-29.8% (inactive)	
CC(C)(C)c1ccc(OCC(=O)O)c(Cl)c1	12.8% [at 11.4 µM] (inactive)	
O=C(N=NC(=O)c1ccc2c(O)n(C3CCCCC3)c(O)c2c1)c1cccnc1	15.3% (inactive)	
O=C(/C=C\c1ccc(O)c(O)c1)O[C@@H](Cc1ccc(O)c(O)c1)C(=O)O	7.2% (inactive)	
NC(N)=NC(N)=Nc1ccc(S(=O)(=O)O)cc1	3.23% [at 11.4 µM] (inactive)	
